We go through twelve molecules from PubChem BioAssay (NCI).

About 83,000 compounds went through this panel and 20% of them were active in at least one assay; those are over-represented in the sample as a whole.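 How to read the values: 0–100, growth inhibition (40 = 60% inhibited); 0, no net growth; -100 to 0, cell death (-40 = 40% of starting cells died; -100 = all dead).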 Unmarked numbers belong to inactive results. The source made the active and inactive calls. How the source made its calls: active means growth percent below 10; inactive means the rest.

Assay in all cases: NCI-60 one-dose screen, 48 h (100 = growth as untreated, 0 = no growth, -100 = all killed)
Common to all, as to conditions: 10 µM

The test system of assay [1] is HCT-15 colon.
Assay [2] concerns HT29 colon.
The test system of assay [3] is SNB-75 CNS.
Assay [4] has as its system SNB-19 CNS.
For assay [5], the system named is U251 CNS.
In assay [6] the test system is PC-3 prostate.
Assay [7] concerns SK-MEL-5 melanoma.
Assay [8] has as its system UACC-62 melanoma.
Assay [9] relates to LOX IMVI melanoma.
Assay [10] concerns SK-MEL-28 melanoma.

On to `Fc1ccc(Nc2ccnc(N3CCN(c4ccnc5cc(Cl)ccc45)CC3)n2)cc1`, for which the growth is 38.4% in assay [1]; 22.3% in [2]; 74.2% in assay [3]; 65.7% in assay [4]; 47% in assay [5]; 23% in assay [6]. The growth is 26% in assay [7], 45.3% in assay [8], 49.8% in assay [9] and 81% in assay [10].
`CCCCCN(CCCCC)C(C)C(O)c1ccc2cc(Cl)c3ccccc3c2c1` (stereo not given): the growth in [1] was 93.1%; in assay [2] it was 55.5%; in assay [3], 93.8%; in assay [4], 104%; in assay [5], 90%; in assay [6], 80.6%. In addition, the growth in assay [7] is 89.9%; in assay [8], 88.2%; in [9], 94.3%; in assay [10] it was 108%.
Take `COc1ccc(Cn2cc3c(c2-c2cc(OC)c(OC)c(OC)c2)CCc2cnoc2-3)cc1N`: the growth in [1] is 17.5%; in [2], 8.78% (active); in assay [3] it was 50.5%; in [4], 44.6%; in [5], 23.2%; in assay [6] it was 31.1%. In addition, the growth was -17.9% (active) in assay [7], 50.5% in assay [8], 18.7% in assay [9] and 62% in [10].
With `COc1ccc(-c2cc(=O)n(-c3nc4ccccc4[nH]3)[nH]2)cc1OC`, the growth in [1] was 32%; in assay [2], 109%; in assay [3], 60.2%; in [4], 63.2%; in [5], 45.9%; in assay [6] it was 62.5%. Besides, the growth is 62.7% in assay [7], 31% in assay [8], 61.8% in assay [9] and 84% in assay [10].
Regarding `O=C/C=C/c1ccc([N+](=O)[O-])cc1Cl`, the growth was 98% in [1]; 97.4% in assay [2]; 101% in assay [3]; 105% in assay [4]; 100% in assay [5]; 86.6% in assay [6]. In addition, the growth in assay [7] is 100%; in assay [8], 96.5%; in assay [9], 47.8%; in [10], 102%.
As for `COc1cc(C2C=C(c3ccc(Cl)c(Cl)c3)N=C3SC(C)=CN32)cc(OC)c1OC` (stereo not given), the growth in [1] is 64.8%; in assay [2], 53.1%; in assay [3] it was 81.7%; in assay [4], 79.5%; in assay [5] it was 51.2%; in assay [6], 59.2%. The growth in [7] is 83.9%; in assay [8], 85.8%; in assay [9] it was 41.3%; in assay [10] it was 102%.
Consider `O=C1/C(=C/c2ccc(O)cc2O)N=C2SCCCN12`, for which the growth in assay [1] is 97.3%; in [2], 93.9%; in [3] it was 96.2%; in assay [4], 97%; in assay [5] it was 99.2%; in assay [6] it was 100%. The growth was 99.7% in assay [7], 97.4% in [8], 102% in [9] and 98.4% in [10].
`Cc1cc(C)c2nc(C)c(C)[n+]([O-])c2c1`: the growth in assay [1] is 97.6%; in assay [2] it was 96.3%; in assay [3], 84.1%; in assay [4], 109%; in [5] it was 90.6%; in assay [6] it was 72.8%. Besides, the growth in assay [7] is 104%; in assay [8], 105%; in assay [9] it was 95.4%; in assay [10], 106%.
For the molecule `CCCCCc1cc[n+](CC(=O)c2ccc(Cl)cc2)cc1`, the growth in assay [1] is 98.5%; in [2] it was 64.7%; in assay [3], 84.4%; in assay [4] it was 96.7%; in assay [5] it was 97.8%; in [6], 85.7%. The growth in [7] was 94.9%; in [8] it was 82.8%; in assay [9], 87.4%; in [10], 101%.
Turning to `CCOC(=O)c1sc(Nc2ncccn2)nc1-c1ccccn1`, the growth in [1] was 50.8%; in [2], 99.6%; in [3] it was 108%; in assay [4], 91.5%; in assay [5] it was 73.2%; in assay [6] it was 86.3%. The growth in [7] was 83.2%; in assay [8], 97.6%; in assay [9], 79.9%; in assay [10], 94.7%.
Consider `N#Cc1c2c([nH]c(=O)c1C(N)=O)CCCCC2`, for which the growth in assay [1] was 105%; in assay [2], 105%; in [3], 104%; in [4], 99%; in [5], 98.3%; in assay [6], 103%. For the same molecule, the growth in [7] is 95.8%; in assay [8], 88.3%; in assay [9] it was 101%; in [10], 106%.
Turning to `O=C(CCCC(=O)N/N=C/c1cc(Cl)ccc1O)N/N=C\c1cc(Cl)ccc1O`, the growth was 28.1% in [1]; 55.4% in assay [2]; 58.9% in assay [3]; 48.1% in [4]; 21% in [5]; 24% in [6]. The growth was -1.89% (active) in [7], -16.9% (active) in assay [8], 7.26% (active) in [9] and 35.8% in [10].
